# Screening results (PubChem BioAssay)
# Pf Dd2 inh = inhibitors of Plasmodium falciparum Dd2 growth | P. falciparum Dd2 growth, SYBR Green, 72 h | Potency, µM (series often up to 28.9 µM), for the others: at the top dose activity, negative = inhibition, hits mostly inhibitors | 120,000 tested, 4.3% active | AID 1347417; active means well fitted inhibition curve with a large enough effect;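 further: plate controls were DMSO vehicle for no effect and reference drug for full effect; nearly all actives have a fitted effect of over 65% in size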
#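 Readout: SYBR Green fluorescence, 485 nm excitation, 535 nm emission, after ~16 h lysis at 37C. Before that, Dd2-infected red cells (2.5% hematocrit) grew 72 h with compound, 29 uM top final concentration.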
# Active calls of the source: *; i = inactive; [ ] = another dose, or the depositor's remark. The full list was thinned out, with hits kept by preference. Potency means the concentration at half of the fitted maximal effect.
SMILES,Pf Dd2 inh
COc1cc(CN2CCC3(CC2)Cc2ccccc2CNC3=O)cc(OC)c1,-29.9%
COCc1nc(C2CCCN(C(=O)CCc3ccccc3)C2)no1 (centres undefined),31.4%
COc1cccc(CN2C(=O)OC3(CCN(C(C)=O)CC3)C2(C)c2cccnc2)c1 (centres undefined),-6.3%[44.1 µM]
COCc1nc(C2CCN(C(=O)C3CC3)C2)no1 (centres undefined),-2.9%
c1ccc(-n2cc(CN3CCN(c4nc5ccccc5o4)CC3)nn2)cc1,-13.9%
O=C(Cn1ccn2nc(-c3ccc(F)cc3)c(CO)c2c1=O)NCCc1ccc(Cl)cc1,-5.2%
Cc1noc(C)c1[S+](=O)([O-])N1CCn2cc(C(=O)NCc3ccc(Cl)nc3)nc2C1,-11.3%
Cc1ccc(Cn2c(C(=O)O)c(CNCc3ccc(OC(C)C)cc3)c3ccc(C)cc32)cc1,11.2µM*
COCCNC(=O)c1ccc(Cn2c(SCC(N)=O)nc3ccccc3c2=O)cc1,-26.8%
Cc1n[nH]c(C)c1CCCN(C)c1cc(C2CC(N)C2)nc(N)n1 (centres undefined),-10.5%
Cc1ccc(NC(=O)N(C)CC2CCOC2)cc1 (centres undefined),i[5.79 µM]
O=C(Nc1cc(Cl)ccc1Cl)c1cc2nc(-c3ccc4c(c3)OCO4)cc(C(F)(F)F)n2n1,37.7%
COc1ccccc1CN1CCCC(CN(CCN(C)C)C(=O)c2ccccc2OC)C1 (centres undefined),i
CC(=O)c1ccc(NC(=O)O[C@@H]2CO[C@H]3[C@@H]2OC[C@@H]3NC(=O)Nc2ccc(Oc3ccccc3)cc2)cc1,i
CC(C)CCN1CCC(N2CCN(S(=O)(=O)c3cc(F)cc(F)c3)CC2)C1=O (centres undefined),-2.8%
CC(C)(C)C(=O)N1CCC2(CC1)CCN(Cc1cccs1)c1ccccc1O2,10µM*
CCOC(=O)C[C@@H]1C[C@@H](C(C)C)[C@H](CNC(=O)c2ccncc2)C=C1C,i
COc1ccccc1C(=O)N1CC2(C1)C(=O)Nc1ccccc12,-2.1%
COCCc1nncn1C1CCN(S(=O)(=O)c2ccc(Cl)c(C)c2)CC1,-11.0%
COC1CN(C2CCN(C(=O)Cc3ccccc3)CC2)C12CCOCC2 (centres undefined),i
O=C(COc1ccccc1)N1CCC2(CC1)CN(Cc1ccccc1)CC2CO (centres undefined),5.01µM*
Cc1nc2c(c(-c3ccc(O)cc3)n1)CN(Cc1ccc(C(F)(F)F)cc1)CC2,-3.0%
CCOc1ccccc1CN1CCc2nc(N3CCOCC3)[nH]c(=O)c2CC1,24.6%[5.79 µM]
COc1cccc(CN2C(=O)OC3(CCN(Cc4c[nH]c5ccccc45)CC3)C2(C)c2cccnc2)c1 (centres undefined),0.794µM*
O[C@H]1CC[C@@H](Cc2cc(-c3ccc(F)cc3)on2)O[C@@H]1CNCc1ccncc1,10µM*
SMILES,Pf Dd2 inh
CC(C)C1c2nccn2CCCN1C(=O)c1ccc(C#N)cc1 (centres undefined),12.3%
CNC(=O)C1CCN(C(=O)N2CC(C)Oc3ccc(C)cc32)CC1 (centres undefined),-6.9%
O=C1CO[C@H]2CN(Cc3c[nH]c4ccccc34)C[C@H]2N1Cc1ccc(F)cc1,5.01µM*
COc1ccc(CCC(=O)N2[C@@H]3CC[C@H]2CC(NC(=O)c2ccncc2)C3)cc1 (some centres undefined),0.0%
CCC1Oc2ccc(NC(=O)COc3ccccc3)cc2CN(Cc2cccc(OC)c2)C1=O (centres undefined),-3.6%
O=C(COc1ccc(F)cc1)N1CCC2(CC1)NC(=O)N(c1ccccc1Cl)N2,-17.7%
CCCN1C(=O)C(CC(=O)N2CCCC2)Sc2ncccc21 (centres undefined),1.0%
Cc1ccccc1Nc1c(-c2ccc(N3CCOCC3)cc2)nc2ccc(Br)cn12,8.91µM*
CO[C@H]1[C@H](NC(=O)CCc2cccnc2)c2ccccc2C12CCNCC2,-25.6%
C[C@H](C(=O)N1Cc2ccccc2CC2(CCN(Cc3ccncc3)C2)C1)c1ccccc1 (some centres undefined),10µM*
CCOc1ccc(NC(=O)Cn2cc(C(=O)c3ccc(C)cc3)c(=O)c3cc4c(cc32)OCO4)cc1,-8.9%
Cc1ccc(-c2noc([C@@H]3C[C@H](NC(=O)Nc4ccc(Cl)cc4)CN3C)n2)cc1,-8.1%[44.1 µM]
COc1ccc(-c2noc([C@@H]3CCCN3C(=O)c3ccc(OC)c(F)c3)n2)cc1,i
CC(=O)N1CCc2c(sc3c2c(=O)n(-c2ccccc2C)c(=O)n3Cc2cccc(F)c2)C1,-15.8%
COc1cc(OC)c(NC(=O)C(C)n2c(=O)cc(-c3ccccc3)c3c(C)nn(C)c32)cc1Cl (centres undefined),10µM*
CC(C)(CC(=O)O)CC(=O)N[C@H]1CO[C@H]2[C@@H]1OC[C@@H]2n1nnnc1Oc1ccc(-n2cncn2)cc1,4.2%
CC[C@H]1CN(Cc2ccc(OC)cc2O)CC[C@H]1CC(=O)N1CCOCC1,7.94µM*
COc1ccc(OC)c(CCNC(=O)c2csc3c2CCCCC3)c1,4.8%
